FBA Mtb inh = Mtb fructose-bisphosphate aldolase inhibition; P9WQA3; inhibition, % at 1 µM; 360,000 tested, 2.3% active; purified M. tuberculosis FBA, fluorescence read-out; AID 588726; in the data active = inhibition above about 27%;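 also: 0% = vehicle and 100% = reference inhibitor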
Mtb bLac sens = beta-lactam sensitization of Mtb H37Rv; inhibition, % at 25 µM; 330,000 tested, 0.27% active; AID 434955; M. tuberculosis H37Rv growth with meropenem, percent inhibition; call rule not given here;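 also: growth measured after seven days incubation then overnight dye step; 0% = bacteria only wells and 100% = bacteria with antibiotic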
RecA splice inh = Mtb RecA intein splicing inhibition; P9WHJ3; cell-free RecA intein splicing, fluorescence; inhibition, % (test concentration not listed); 290,000 tested, 0.75% active; in the data active = inhibition above about 30%;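 also: 0% = vehicle wells and 100% = reference inhibitor control wells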
Target sequence (P9WHJ3 whole entry, looked up, canonical isoform): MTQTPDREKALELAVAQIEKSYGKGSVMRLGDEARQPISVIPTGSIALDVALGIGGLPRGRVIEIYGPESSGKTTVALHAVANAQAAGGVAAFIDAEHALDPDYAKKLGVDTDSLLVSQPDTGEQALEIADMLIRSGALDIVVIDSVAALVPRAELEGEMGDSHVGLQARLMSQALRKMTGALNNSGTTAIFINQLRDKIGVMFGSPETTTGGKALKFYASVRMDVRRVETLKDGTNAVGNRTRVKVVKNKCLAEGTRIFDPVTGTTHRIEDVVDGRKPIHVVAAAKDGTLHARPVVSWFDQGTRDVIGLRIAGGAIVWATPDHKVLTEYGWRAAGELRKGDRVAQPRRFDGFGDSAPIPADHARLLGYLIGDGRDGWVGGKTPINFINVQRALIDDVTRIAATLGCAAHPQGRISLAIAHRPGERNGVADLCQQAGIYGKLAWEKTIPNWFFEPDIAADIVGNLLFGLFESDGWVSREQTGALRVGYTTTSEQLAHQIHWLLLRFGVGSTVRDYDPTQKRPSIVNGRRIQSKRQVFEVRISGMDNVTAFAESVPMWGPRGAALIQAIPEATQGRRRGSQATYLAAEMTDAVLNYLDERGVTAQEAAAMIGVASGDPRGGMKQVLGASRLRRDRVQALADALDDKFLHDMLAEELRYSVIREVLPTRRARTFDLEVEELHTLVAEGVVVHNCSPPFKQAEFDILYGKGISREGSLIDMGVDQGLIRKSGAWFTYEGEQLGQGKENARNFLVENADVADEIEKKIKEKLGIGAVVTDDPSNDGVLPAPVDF
CCHF vOTU inh = CCHFV vOTU protease inhibition; Pep-AMC fluorescence; inhibition, % at 11.5 µM; 370,000 tested, 0.55% active; also: 0% = vehicle wells with enzyme and 100% = no enzyme wells
GDH-TPI counter-1 = counter-screen for M. tuberculosis FBA inhibitors: GDH-TPI coupled enzymes | AID 588335 | GDH-TPI coupled enzyme counterscreen, NADH absorbance | inhibition, % at 4.8 µM | 360,000 tested, 1.2% active;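 also: 0% = DMSO wells and 100% = wells lacking the enzyme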
Mtb FBA confirm = Mtb FBA inhibition, confirmed; purified M. tuberculosis FBA, fluorescence read-out; 5,600 tested, 78% active; shares compounds with FBA Mtb inh; inhibition, % at 1 µM; in the data active = inhibition above about 27%;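 also: 0% = vehicle wells and 100% = reference inhibitor wells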
GDH-TPI counter-2 = inhibits GDH-TPI coupling enzymes, flagging Mtb FBA hits. shares compounds with FBA Mtb inh. GDH-TPI coupled enzyme counterscreen, fluorescence. inhibition, % at 1 µM. 5,600 tested, 81% active. AID 652141; in the data active = inhibition above about 10%
Active calls of the source: *; ? = inconclusive; nt = no result shown; + = active, no number. Most compounds without a hit are left out; they make up all but 4.2% or so of the library. Rule as the data show it, unless noted: active = inhibition above about 30%; inactive = the rest.

SMILES	FBA Mtb inh	Mtb bLac sens	RecA splice inh	CCHF vOTU inh	GDH-TPI counter-1	Mtb FBA confirm	GDH-TPI counter-2
CCCCCCC(=O)Nc1c2c(nc3ccccc13)N(C)CC2	48*	-3	1	-24	6	94*	100*
O=C(O)c1cccc2sc3cc(Cl)ccc3c(=O)c12	63*	-12	nt	-35	13	157*	126*
CCC(C)c1ccc(NC(=O)CSc2nnc(-c3cccc(C)c3)n2C)cc1 (stereo unspecified)	nt	nt	nt	18	nt	nt	nt
COc1cc2c(ccc3cc(OC)c(OC)c(O)c32)cc1O	6	-8	-3	-1	-1	nt	nt
O=C(Cn1nnc(-c2ccncc2)n1)Nc1ccc(F)cc1F	nt	nt	nt	3	nt	nt	nt
CCOC(=O)c1cnc2cc(-c3ccc(C)cc3)nn2c1-c1ccccc1	0	5	-7	-6	-1	nt	nt
Cc1cccc(-c2cnc3cccnn23)c1	45*	nt	nt	-71	1	-8	-7
C=CCOc1ccc(C2C(C#N)=C(N)N(Nc3ccccc3)C3=C2C(=O)CCC3)cc1OC (stereo unspecified)	29*	89	1	-5	10	124*	91*
COc1ccc(CN(CCN2CCOCC2)C(=O)c2cc(F)cc(F)c2)cc1OC	nt	nt	nt	-7	nt	nt	nt
C[C@@H](NC(=O)c1coc(=O)c(Br)c1)c1ccccc1	81*	15	0	-14	33*	72*	52*
Cc1ccc(-c2cc(C(=O)NN=C/C=C/c3ccco3)[nH]n2)cc1C	nt	nt	nt	28	nt	nt	nt
COc1ccc(NC(=O)C2(C)Cc3c(-c4ccc5c(c4)OCO5)ccnc3O2)cc1 (stereo unspecified)	36*	nt	nt	7	6	+	+
COc1ccc(C2OC34CCCCC3C(C#N)(C#N)C2(C#N)C(=N)O4)cc1 (stereo unspecified)	39*	2	-150	-72	-11	80*	67*
CSc1cc(-c2ccc(Cl)cc2)[nH]c(=O)c1C#N	13	-2	-1	-6	-1	nt	nt
Cc1sc2ncnc(NCC(O)c3ccccc3)c2c1C (stereo unspecified)	0	-5	2	8	1	nt	nt
CCOC(=O)COc1ccc2c(=O)cc(-c3ccccc3)oc2c1	5	99	1	-3	-1	nt	nt
N#Cc1nc(-c2ccc(F)cc2)oc1NCc1ccco1	71*	2	-1	-24	6	107*	73*
CCOC(=O)c1cc2c(=O)n3ccccc3nc2n(Cc2ccco2)c1=NC(=O)c1ccc(OC)cc1OC	104*	-6	-32	-326	16	91*	88*
COc1ccc(/C=C2\OC(=O)c3c(OC)cccc32)cc1OC	30*	7	-155	-74	6	125*	97*
CC(OC(=O)c1ccc(Cl)c(S(=O)(=O)N2CCc3ccccc32)c1)C(=O)Nc1ncc(Cl)cc1Cl (stereo unspecified)	64*	0	0	4	3	35*	24*
CC1OC2(C)OC(=N)C1(C#N)C(C#N)(C#N)C2c1ccccc1 (stereo unspecified)	53*	0	-203	-153	-4	62*	50*
CCOc1ccc(CCNC(=O)C(O)c2ccccc2)cc1 (stereo unspecified)	2	-7	0	0	-8	nt	nt
CC(C)SCC(=O)Nc1ncc2c(n1)-c1ccccc1CC2	29*	2	-30	-9	7	3	2
O=C(c1cc(F)cc(F)c1)N1CCCC(c2nc(-c3cccs3)no2)C1 (stereo unspecified)	nt	nt	nt	-3	nt	nt	nt
OC(c1ccc(F)c(F)c1)c1ncc(-c2cccc(C(F)(F)F)c2)[nH]1 (stereo unspecified)	2	nt	nt	10	13	nt	nt
SMILES	FBA Mtb inh	Mtb bLac sens	RecA splice inh	CCHF vOTU inh	GDH-TPI counter-1	Mtb FBA confirm	GDH-TPI counter-2
O=C(COC(=O)c1ccccc1NCCO)Nc1ccc(S(=O)(=O)NC2=NCCCCC2)cc1	84*	nt	nt	-105	18	84*	61*
CCc1cc(=O)oc2cc(C)cc(OCC(=O)N[C@@H](CSCc3ccccc3)C(=O)O)c12	37*	-6	-2	-4	-2	+	162*
C/C(CC(=O)Nc1cc(Cl)ccc1Cl)=N\NC(=O)COc1cccc(C)c1	-1	6	5	7	0	nt	nt
COC(=O)c1[nH]c2cc(OC)c(OC)cc2c1NC(=O)CN1C[C@H]2C[C@@H](C1)c1cccc(=O)n1C2	37*	-1	nt	-29	11	69*	54*
COC(=O)C(C)NC(=S)N1CCN(c2c(F)cc3c(=O)c(C(=O)O)cn(C4CC4)c3c2OC)CC1C (stereo unspecified)	30*	100	4	-18	27	+	+
CC1(C)Cc2ccccc2-c2nc3n(c(=O)c21)CCS3	2	-5	3	-2	11	nt	nt
CCCCc1cc(=O)oc2cc(C)cc(OCC(=O)N[C@@H](CSCc3ccccc3)C(=O)O)c12	46*	0	-5	-2	10	128*	99*
O=S1(=O)C=CCN1Cc1cn(Cc2ccc(Cl)cc2)nn1	nt	nt	nt	-3	nt	nt	nt
COc1ccc(-c2c(O)c(C#N)c(-c3ccccc3)n(-c3ccc(OC)cc3)c2=O)cc1	24	?	1	8	0	nt	nt
COC(=O)[C@H](CC(C)C)N(CCc1cn(Cc2ccc(C)cc2)nn1)S(=O)(=O)c1ccccc1Br	nt	nt	nt	9	nt	nt	nt
CCOC(=O)N1CCN(C(=O)c2cc3c(=O)n4ccccc4nc3s2)CC1	49*	-11	-54	-55	13	67*	58*
COc1ccc(C2CCC3(CCC(=O)N3CCOC(=O)NCc3ccc(Cl)cc3)CC2)cc1 (stereo unspecified)	nt	nt	nt	10	nt	nt	nt
COc1ccc(-c2nc3ncnn3cc2C)cc1F	73*	-7	8	-11	-4	+	+
O=C1NC(c2ccco2)Nc2ccccc21 (stereo unspecified)	43*	-3	-3	-54	2	57*	49*
COc1ccc2nc(/C=N/NC(=O)CCCCCNC(=O)OC(C)(C)C)ccc2c1	63*	-7	-1	-21	33*	95*	86*
COc1ccc(CNc2ccncc2)c(OC)c1OC	-1	nt	nt	-9	1	nt	nt
CCCCCCc1c(C)c2ccc(OCC(=O)N3CCC[C@H]3C(=O)O)c(C)c2oc1=O	81*	-1	nt	-17	27	148*	113*
O=c1c2ccccc2c(/C=N/n2cnnc2)c(O)n1-c1ccccc1F	33*	0	-309	-27	16	3	2
Cc1[nH]n(-c2ccccc2)c(=O)c1S(=O)(=O)c1ccccc1	1	?	20	7	3	nt	nt
CN(C)CCCN(Cc1cc2cc3c(cc2[nH]c1=O)OCO3)C(=S)NCc1ccco1	27*	-1	-1	-33	8	+	+
CCOC(=O)Cc1csc(NC(=O)c2c(O)c3ccccc3n(CC(C)C)c2=O)n1	0	100	-1	-2	10	nt	nt
C=CCN1C(=O)[C@@H](CC(=O)NCCCC)[C@]2(C(=O)OC)CCCCC=C12	nt	nt	nt	2	nt	nt	nt
